# Tests used:
# Assay in all cases: DAPPL (digital affinity profiling via proximity ligation, sequencing); 10 mM Tris-HCl pH 7.5, 50 mM NaCl, 1 mM DTT, 4% glycerol, room temperature, 30 min; GST-TFs on glutathione beads, 16-mer random dsDNA library, 0.1% formaldehyde crosslink after washing; high values mean tight binding
# FEV = target: T1, FEV (Homo sapiens, UniProt Q99581 1-238); details: protein: recombinant; tags: N-terminal GST; dsDNA, one strand shown
# T1 sequence: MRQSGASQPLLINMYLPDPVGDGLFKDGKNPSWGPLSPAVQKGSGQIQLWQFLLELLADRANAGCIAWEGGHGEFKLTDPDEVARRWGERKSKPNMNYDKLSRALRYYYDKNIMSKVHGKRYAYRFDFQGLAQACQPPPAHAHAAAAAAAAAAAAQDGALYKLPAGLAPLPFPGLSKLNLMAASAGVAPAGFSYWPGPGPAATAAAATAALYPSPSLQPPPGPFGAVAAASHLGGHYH
# Method in brief: (§1)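 Binding signal is defined as a hexamer's read frequency for one factor over its frequency for the tag-only sample. To obtain reads, GST-fused human transcription factors were expressed in yeast, captured on glutathione beads, barcoded with DNA and pooled with that sample. Pools met 200 nmole of a 16-mer random double-stranded DNA library in Tris/NaCl/DTT/glycerol buffer for 30 min at room temperature before washing, 0.1% formaldehyde crosslinking, proximity ligation (BsaI/T4 ligase, 1 h, 37 °C), PCR and Illumina NextSeq500 sequencing.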
# ETV5 = ETV5 (Homo sapiens, UniProt P41161 1-510); details: protein: recombinant; tags: N-terminal GST; dsDNA, one strand shown
# Sequence of ETV5 (P41161 whole entry): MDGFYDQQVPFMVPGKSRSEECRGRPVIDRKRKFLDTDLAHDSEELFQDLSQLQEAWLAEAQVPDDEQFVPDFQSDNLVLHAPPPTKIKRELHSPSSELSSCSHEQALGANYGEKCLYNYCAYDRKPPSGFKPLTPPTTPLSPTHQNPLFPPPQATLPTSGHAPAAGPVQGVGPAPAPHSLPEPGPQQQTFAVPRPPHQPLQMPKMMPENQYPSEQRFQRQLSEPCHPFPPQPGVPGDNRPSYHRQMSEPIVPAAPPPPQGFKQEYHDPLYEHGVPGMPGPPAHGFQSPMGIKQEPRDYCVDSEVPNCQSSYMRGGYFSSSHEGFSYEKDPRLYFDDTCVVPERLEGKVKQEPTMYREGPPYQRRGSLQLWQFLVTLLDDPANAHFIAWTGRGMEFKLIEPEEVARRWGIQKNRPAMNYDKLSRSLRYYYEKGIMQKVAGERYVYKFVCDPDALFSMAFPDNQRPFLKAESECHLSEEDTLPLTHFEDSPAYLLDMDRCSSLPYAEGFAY
# Method in brief: as §1
# HSF1 = HSF1 (Homo sapiens, UniProt Q00613 1-529); details: protein: recombinant; tags: N-terminal GST; chain copies: 3; dsDNA, one strand shown
# Sequence of HSF1 (Q00613 whole entry): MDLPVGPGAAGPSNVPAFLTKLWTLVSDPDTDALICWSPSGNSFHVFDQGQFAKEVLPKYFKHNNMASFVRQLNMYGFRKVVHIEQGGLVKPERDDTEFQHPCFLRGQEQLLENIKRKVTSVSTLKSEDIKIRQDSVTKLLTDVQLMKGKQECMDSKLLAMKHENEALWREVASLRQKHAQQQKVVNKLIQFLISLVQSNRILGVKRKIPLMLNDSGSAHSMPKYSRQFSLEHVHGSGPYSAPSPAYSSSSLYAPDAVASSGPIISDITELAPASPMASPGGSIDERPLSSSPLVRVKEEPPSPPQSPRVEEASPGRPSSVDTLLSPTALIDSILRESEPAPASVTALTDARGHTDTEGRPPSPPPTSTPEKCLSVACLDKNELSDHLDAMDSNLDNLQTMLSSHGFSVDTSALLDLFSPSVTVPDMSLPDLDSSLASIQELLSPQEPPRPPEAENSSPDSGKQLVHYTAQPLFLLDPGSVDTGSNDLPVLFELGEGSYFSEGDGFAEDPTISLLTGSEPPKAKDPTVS
# Method in brief: as §1
# SPIC = target: T2, SPIC (Homo sapiens, UniProt Q8N5J4 1-248); details: protein: recombinant; tags: N-terminal GST; dsDNA, one strand shown
# T2 sequence: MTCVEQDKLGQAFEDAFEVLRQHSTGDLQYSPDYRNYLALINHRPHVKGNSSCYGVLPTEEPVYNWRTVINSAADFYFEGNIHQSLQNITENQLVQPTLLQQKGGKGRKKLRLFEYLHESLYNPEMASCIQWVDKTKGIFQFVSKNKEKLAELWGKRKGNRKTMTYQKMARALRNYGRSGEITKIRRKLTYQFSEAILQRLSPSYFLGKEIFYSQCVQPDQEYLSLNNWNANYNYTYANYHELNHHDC
# Method in brief: as §1
# ELF4 = ELF4 (Homo sapiens, UniProt Q99607 1-663); details: protein: recombinant; tags: N-terminal GST; dsDNA, one strand shown
# Sequence of ELF4 (Q99607 whole entry): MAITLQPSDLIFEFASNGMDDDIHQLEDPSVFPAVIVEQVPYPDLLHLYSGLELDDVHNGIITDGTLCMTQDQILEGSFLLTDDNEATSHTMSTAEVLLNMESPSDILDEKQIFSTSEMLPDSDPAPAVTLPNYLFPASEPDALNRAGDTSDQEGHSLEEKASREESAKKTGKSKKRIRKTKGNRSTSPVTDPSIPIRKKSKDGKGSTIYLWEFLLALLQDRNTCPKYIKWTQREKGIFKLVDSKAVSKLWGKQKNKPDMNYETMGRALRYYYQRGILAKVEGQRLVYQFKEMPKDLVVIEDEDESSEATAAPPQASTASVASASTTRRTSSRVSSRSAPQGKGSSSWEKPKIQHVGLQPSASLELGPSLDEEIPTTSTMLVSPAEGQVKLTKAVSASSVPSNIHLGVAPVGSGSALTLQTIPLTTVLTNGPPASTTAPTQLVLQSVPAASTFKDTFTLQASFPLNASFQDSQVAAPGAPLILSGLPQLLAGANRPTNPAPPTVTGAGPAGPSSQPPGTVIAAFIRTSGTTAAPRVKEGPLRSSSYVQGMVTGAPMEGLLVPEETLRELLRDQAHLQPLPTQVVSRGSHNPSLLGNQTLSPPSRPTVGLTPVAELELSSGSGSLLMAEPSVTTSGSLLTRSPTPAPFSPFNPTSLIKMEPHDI
# Method in brief: as §1
# ELK4 = target: T3, ELK4 (Homo sapiens, UniProt P28324-2 1-405); details: protein: recombinant; tags: N-terminal GST; dsDNA, one strand shown
# T3 sequence: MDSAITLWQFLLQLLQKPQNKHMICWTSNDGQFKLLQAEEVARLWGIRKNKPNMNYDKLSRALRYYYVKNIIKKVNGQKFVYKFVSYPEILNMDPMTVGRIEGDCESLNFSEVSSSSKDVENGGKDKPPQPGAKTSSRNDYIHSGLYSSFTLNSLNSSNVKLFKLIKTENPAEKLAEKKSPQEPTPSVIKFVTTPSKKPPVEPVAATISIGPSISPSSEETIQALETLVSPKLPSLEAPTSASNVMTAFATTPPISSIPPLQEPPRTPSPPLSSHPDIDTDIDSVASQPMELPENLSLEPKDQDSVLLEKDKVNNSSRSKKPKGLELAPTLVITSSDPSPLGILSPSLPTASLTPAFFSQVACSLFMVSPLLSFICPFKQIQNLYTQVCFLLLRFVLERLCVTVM
# Method in brief: as §1
# ETV2 = target: T4, ETV2 (Homo sapiens, UniProt O00321 1-342); details: protein: recombinant; tags: N-terminal GST; dsDNA, one strand shown
# T4 sequence: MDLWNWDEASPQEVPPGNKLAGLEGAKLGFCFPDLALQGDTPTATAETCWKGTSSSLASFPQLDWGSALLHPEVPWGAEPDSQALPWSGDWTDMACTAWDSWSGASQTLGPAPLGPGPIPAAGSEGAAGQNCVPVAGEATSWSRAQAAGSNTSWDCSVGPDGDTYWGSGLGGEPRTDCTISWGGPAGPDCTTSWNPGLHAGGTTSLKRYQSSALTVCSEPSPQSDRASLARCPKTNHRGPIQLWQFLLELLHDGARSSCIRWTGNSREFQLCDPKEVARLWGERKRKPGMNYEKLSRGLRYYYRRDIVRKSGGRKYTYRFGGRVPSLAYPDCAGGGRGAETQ
# Method in brief: as §1
# ELF3 = target: T5, ELF3 (Homo sapiens, UniProt P78545 1-371); details: protein: recombinant; tags: N-terminal GST; dsDNA, one strand shown
# T5 sequence: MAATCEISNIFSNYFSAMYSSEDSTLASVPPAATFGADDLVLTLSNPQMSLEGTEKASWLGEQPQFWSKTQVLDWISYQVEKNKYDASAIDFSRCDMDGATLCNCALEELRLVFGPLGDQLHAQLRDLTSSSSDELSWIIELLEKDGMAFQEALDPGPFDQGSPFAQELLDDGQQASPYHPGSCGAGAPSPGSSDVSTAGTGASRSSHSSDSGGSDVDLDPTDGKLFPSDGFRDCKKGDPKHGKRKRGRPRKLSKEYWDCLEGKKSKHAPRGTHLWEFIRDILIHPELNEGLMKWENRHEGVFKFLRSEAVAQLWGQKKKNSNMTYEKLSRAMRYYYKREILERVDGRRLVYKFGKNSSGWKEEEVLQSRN
# Method in brief: as §1
# CRX = CRX (Homo sapiens, UniProt O43186 1-299); details: protein: recombinant; tags: N-terminal GST; dsDNA, one strand shown
# Sequence of CRX (O43186 whole entry): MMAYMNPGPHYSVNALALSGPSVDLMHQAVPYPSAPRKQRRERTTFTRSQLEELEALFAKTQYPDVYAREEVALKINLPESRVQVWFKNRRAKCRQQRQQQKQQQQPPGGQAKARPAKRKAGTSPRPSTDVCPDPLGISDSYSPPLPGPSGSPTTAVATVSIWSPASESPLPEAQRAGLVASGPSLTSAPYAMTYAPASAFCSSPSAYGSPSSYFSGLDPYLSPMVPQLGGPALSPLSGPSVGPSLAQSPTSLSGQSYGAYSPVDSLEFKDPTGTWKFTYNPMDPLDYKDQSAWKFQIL
# Method in brief: as §1
# ETV1 = ETV1 (Homo sapiens, UniProt P50549 1-477); details: protein: recombinant; tags: N-terminal GST; dsDNA, one strand shown
# Sequence of ETV1 (P50549 whole entry): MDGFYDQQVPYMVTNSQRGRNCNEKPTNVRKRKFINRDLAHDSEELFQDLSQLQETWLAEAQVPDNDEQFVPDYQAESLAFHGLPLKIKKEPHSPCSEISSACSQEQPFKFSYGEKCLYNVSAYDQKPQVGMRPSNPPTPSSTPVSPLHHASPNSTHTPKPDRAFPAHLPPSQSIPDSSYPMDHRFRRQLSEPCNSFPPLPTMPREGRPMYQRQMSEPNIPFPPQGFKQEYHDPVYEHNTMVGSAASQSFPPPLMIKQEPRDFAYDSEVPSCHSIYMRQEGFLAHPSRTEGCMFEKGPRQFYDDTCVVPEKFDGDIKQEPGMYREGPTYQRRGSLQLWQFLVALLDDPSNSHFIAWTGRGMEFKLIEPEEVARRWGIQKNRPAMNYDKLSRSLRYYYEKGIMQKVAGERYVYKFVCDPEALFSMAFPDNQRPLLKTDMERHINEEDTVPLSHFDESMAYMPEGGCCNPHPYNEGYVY
# Method in brief: as §1
# ERF = target: T6, ERF (Homo sapiens, UniProt P50548 1-548); details: protein: recombinant; tags: N-terminal GST; dsDNA, one strand shown
# T6 sequence: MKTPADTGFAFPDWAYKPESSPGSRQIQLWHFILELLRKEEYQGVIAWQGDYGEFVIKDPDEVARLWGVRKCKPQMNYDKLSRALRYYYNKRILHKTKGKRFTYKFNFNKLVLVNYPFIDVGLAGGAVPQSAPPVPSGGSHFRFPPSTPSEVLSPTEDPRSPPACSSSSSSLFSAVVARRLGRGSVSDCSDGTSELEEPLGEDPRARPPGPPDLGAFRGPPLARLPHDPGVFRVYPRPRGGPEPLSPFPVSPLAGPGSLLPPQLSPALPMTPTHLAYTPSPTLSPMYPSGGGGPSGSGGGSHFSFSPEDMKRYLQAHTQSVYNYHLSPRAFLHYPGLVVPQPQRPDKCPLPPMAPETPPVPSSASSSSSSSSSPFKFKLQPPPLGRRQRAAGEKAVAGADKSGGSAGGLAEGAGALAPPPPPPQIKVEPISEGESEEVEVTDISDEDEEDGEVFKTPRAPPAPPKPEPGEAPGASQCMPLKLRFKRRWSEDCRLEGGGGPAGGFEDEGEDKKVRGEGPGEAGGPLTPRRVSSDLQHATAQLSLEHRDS
# Method in brief: as §1
# ETV3L = target: T7, ETV3L (Homo sapiens, UniProt Q6ZN32 1-361); details: protein: recombinant; tags: N-terminal GST; dsDNA, one strand shown
# T7 sequence: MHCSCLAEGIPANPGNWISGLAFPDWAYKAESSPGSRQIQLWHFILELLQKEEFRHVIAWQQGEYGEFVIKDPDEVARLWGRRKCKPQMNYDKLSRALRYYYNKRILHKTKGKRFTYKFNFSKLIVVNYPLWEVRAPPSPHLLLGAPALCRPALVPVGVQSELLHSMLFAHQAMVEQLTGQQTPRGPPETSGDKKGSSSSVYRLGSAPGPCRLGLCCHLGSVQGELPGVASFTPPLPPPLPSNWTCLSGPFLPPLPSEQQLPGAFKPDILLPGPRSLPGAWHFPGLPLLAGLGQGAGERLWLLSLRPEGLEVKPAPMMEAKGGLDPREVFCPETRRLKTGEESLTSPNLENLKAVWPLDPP
# Method in brief: as §1
# ETS2 = target: T8, ETS2 (Homo sapiens, UniProt P15036 1-469); details: protein: recombinant; tags: N-terminal GST; dsDNA, one strand shown
# T8 sequence: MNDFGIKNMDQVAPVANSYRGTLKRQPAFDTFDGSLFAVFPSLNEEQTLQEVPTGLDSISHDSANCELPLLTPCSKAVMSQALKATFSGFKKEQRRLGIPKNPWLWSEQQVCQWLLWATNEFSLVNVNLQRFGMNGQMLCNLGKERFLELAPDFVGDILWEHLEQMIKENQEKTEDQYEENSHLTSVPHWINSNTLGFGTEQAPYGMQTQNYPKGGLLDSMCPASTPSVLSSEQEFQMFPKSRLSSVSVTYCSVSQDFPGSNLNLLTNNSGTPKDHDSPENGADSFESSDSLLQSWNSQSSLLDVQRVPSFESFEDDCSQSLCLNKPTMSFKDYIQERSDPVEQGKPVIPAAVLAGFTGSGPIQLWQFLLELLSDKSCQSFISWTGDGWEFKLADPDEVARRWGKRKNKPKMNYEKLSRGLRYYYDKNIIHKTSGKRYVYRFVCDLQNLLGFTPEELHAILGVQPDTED
# Method in brief: as §1
# SPDEF = target: T9, SPDEF (Homo sapiens, UniProt O95238 1-335); details: protein: recombinant; tags: N-terminal GST; dsDNA, one strand shown
# T9 sequence: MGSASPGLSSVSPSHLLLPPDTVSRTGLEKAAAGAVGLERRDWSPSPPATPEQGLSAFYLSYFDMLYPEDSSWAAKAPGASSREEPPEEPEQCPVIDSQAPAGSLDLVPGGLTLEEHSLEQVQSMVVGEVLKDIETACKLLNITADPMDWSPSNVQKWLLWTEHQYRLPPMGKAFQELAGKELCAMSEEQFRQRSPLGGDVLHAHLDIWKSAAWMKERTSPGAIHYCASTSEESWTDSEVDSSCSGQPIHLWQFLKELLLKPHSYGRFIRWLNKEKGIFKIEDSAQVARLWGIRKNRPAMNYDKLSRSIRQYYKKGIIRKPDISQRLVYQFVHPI
# Method in brief: as §1
# ETV7 = target: T10, ETV7 (Homo sapiens, UniProt Q9Y603 1-341); details: protein: recombinant; tags: N-terminal GST; dsDNA, one strand shown
# T10 sequence: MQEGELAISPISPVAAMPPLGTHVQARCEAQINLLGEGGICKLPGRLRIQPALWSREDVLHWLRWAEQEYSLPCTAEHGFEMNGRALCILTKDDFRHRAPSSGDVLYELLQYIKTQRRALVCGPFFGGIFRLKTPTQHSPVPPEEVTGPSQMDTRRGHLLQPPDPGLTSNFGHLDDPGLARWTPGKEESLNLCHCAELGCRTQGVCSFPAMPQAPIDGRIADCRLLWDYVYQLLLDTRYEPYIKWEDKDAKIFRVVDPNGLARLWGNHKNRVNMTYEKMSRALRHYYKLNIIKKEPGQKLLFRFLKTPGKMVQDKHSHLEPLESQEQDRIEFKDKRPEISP
# Method in brief: as §1
# ELF5 = target: T11, ELF5 (Homo sapiens, UniProt Q9UKW6-2 1-255); details: protein: recombinant; tags: N-terminal GST; dsDNA, one strand shown
# T11 sequence: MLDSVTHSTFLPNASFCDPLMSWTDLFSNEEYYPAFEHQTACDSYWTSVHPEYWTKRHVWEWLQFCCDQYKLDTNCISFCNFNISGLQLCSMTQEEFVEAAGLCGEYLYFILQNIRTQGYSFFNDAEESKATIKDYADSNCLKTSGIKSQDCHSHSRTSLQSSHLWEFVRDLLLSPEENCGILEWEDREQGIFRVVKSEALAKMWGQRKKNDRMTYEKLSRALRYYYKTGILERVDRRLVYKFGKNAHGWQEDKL
# Method in brief: as §1
# ETV3 = target: T12, ETV3 (Homo sapiens, UniProt P41162-2 1-143); details: protein: recombinant; tags: N-terminal GST; dsDNA, one strand shown
# T12 sequence: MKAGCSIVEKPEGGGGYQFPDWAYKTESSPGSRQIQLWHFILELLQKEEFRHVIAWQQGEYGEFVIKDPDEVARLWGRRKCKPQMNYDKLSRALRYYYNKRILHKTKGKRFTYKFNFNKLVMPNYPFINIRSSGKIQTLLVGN
# Method in brief: as §1
# ETV6 = ETV6 (Homo sapiens, UniProt P41212 1-452); details: protein: recombinant; tags: N-terminal GST; dsDNA, one strand shown
# Sequence of ETV6 (P41212 whole entry): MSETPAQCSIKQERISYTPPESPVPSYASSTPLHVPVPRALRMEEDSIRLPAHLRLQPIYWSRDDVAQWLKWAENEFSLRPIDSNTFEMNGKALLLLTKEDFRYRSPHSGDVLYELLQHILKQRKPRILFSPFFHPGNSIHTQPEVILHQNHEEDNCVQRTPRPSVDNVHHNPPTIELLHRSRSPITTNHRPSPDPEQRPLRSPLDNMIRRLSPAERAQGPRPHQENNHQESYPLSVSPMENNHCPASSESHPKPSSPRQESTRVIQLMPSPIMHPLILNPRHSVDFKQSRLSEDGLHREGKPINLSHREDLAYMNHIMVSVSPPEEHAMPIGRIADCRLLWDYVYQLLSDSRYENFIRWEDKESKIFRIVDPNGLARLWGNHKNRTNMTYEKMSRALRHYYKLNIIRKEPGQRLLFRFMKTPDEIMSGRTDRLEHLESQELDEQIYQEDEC
# Method in brief: as §1
sequence,measurement,setting,value
CCTAAT,binding signal,FEV,"1.32 fold enrichment (6-mer frequency, TF over GST control)"
same,binding signal,ETV5,"1.31 fold enrichment (6-mer frequency, TF over GST control)"
same,binding signal,HSF1,"1.75 fold enrichment (6-mer frequency, TF over GST control)"
same,binding signal,SPIC,"1.33 fold enrichment (6-mer frequency, TF over GST control)"
same,binding signal,ELF4,"1.26 fold enrichment (6-mer frequency, TF over GST control)"
same,binding signal,ELK4,"1.24 fold enrichment (6-mer frequency, TF over GST control)"
same,binding signal,ETV2,"1.44 fold enrichment (6-mer frequency, TF over GST control)"
same,binding signal,ELF3,"1.52 fold enrichment (6-mer frequency, TF over GST control)"
same,binding signal,CRX,"2.61 fold enrichment (6-mer frequency, TF over GST control)"
same,binding signal,ETV1,"1.38 fold enrichment (6-mer frequency, TF over GST control)"
same,binding signal,ERF,"1.24 fold enrichment (6-mer frequency, TF over GST control)"
same,binding signal,ETV3L,"1.33 fold enrichment (6-mer frequency, TF over GST control)"
same,binding signal,ETS2,"1.33 fold enrichment (6-mer frequency, TF over GST control)"
same,binding signal,SPDEF,"1.36 fold enrichment (6-mer frequency, TF over GST control)"
same,binding signal,ETV7,"1.31 fold enrichment (6-mer frequency, TF over GST control)"
same,binding signal,ELF5,"1.25 fold enrichment (6-mer frequency, TF over GST control)"
same,binding signal,ETV3,"1.22 fold enrichment (6-mer frequency, TF over GST control)"
same,binding signal,ETV6,"1.31 fold enrichment (6-mer frequency, TF over GST control)"
